Screening data: PubChem BioAssay, National Center for Advancing Translational Sciences (NCATS)
NPR1 antag – blocks ANP-stimulated signaling of human Npr1 receptor; actives 1.6% (n = 76,000); HEK293 hNpr1 GloSensor cGMP, ANP-stimulated luminescence; Potency, µM (titrated, usually from 46.3 µM), for the others: top-dose activity change, negative = inhibition, most hits filed as inhibitors; calls by dose curve; note: nearly all actives have a fitted effect of over 60% in size
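HEK293 cells stably expressing human Npr1 and cGMP GloSensor pGS-40F, loaded 2 h with 2% GloSensor reagent, given compound 30 min at room temperature. Luminescence read before and 20 min after 0.1 nM hNppA.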
GPT2 inhibitor – inhibitors of human GPT2 alanine aminotransferase | Q8TD30 | Recombinant GPT2, coupled pyruvate oxidase/HRP Amplex Red fluorescence | Potency, µM (doses to about 57.7 µM), for the others: top-dose activity change, negative = inhibition, actives largely listed as inhibitors | actives 0.25% (n = 100,000) | AID 1671188; note: nearly all actives have a fitted effect of over 60% in size
Target sequence (Q8TD30 whole entry, looked up): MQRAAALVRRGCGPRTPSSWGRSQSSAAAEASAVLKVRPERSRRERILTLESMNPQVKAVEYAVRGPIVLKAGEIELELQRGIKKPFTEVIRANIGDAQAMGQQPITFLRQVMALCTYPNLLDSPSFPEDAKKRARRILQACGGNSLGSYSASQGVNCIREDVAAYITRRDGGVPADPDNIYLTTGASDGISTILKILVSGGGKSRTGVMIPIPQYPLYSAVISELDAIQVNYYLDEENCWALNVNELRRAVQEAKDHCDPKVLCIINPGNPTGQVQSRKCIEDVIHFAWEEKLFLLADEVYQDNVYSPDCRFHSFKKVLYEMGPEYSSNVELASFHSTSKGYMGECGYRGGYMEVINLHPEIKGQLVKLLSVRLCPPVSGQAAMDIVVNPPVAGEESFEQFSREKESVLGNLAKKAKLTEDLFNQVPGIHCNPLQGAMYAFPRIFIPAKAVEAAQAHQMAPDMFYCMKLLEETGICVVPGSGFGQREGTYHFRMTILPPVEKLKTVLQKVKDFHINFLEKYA
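Fluorescence read-out: pyruvate from GPT2 turnover coupled to pyruvate oxidase, HRP and Amplex Red (0.2mM ThPP, 0.2U/mL PO and HRP, 50uM Amplex final). Substrates 250uM a-KG, 2mM L-alanine; enzyme 10ng/uL; 30 min RT.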
3T3 cytotox – cytotoxic compounds in NIH 3T3 cells | NIH 3T3 viability, CellTiter-Glo ATP luminescence, 48-72 h | Potency, µM (doses to about 96.7 µM), inactives show at the highest dose activity change, negative = cytotoxicity, hits mostly inhibitors | actives 4.3% (n = 94,000); note: nearly all actives have a fitted effect of over 55% in size
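Cytotoxicity was measured by CellTiter-Glo ATP luminescence after 48 or 72 h compound exposure at 37 °C. Mouse NIH 3T3 fibroblasts were seeded at 400 cells/well and dosed by 23 nL pin transfer.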
HEK293 tox – HEK 293 cell cytotoxicity; HEK 293 viability, ATP luminescence (CellTiter-Glo), 48-72 h; Potency, µM (top dose mostly 115 µM), for the others: at the highest dose activity change, negative = cytotoxicity, usual class: inhibitors; actives 6.6% (n = 94,000); note: nearly all actives have a fitted effect of over 60% in size
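Read-out: CellTiter-Glo ATP luminescence. Cells: HEK 293, 250 cells/well. Exposure: 48 or 72 hr, 37 degree Celsius.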
Luciferase inh – Photinus pyralis luciferase inhibition. purified P. pyralis luciferase, luminescence, biochemical. actives 2.5% (n = 76,000). AID 1347043. P08659. Potency, µM (highest dose often 115 µM), hits mostly inhibitors; note: nearly all actives have a fitted effect of over 65% in size
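Purified 10nM P. pyralis luciferase with 10uM D-luciferin and 10uM ATP in 50mM Tris acetate pH 7.5, 10mM Mg acetate, 0.01% Tween-20, 0.05% BSA. qHTS titration; luminescence read by CCD imager.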
The depositor's hits bear a star; [ ] = remark or other dose. A selection: hits, their analogues and other compounds. The true share with any hit is near 10%. Unless noted, calls come from the whole dose curve; as a rule, active = well fitted curve in the direction sought with a large enough effect; inconclusive = small, poorly fitted or top-dose-only effect, or another doubt; inactive = no such curve, though single readings can be large; an effect the other way counts as inactive or inconclusive. % is set by controls: 0 for no effect and ±100 for the full control effect; potency is the fitted concentration of half-maximal effect.

What do the screens show for `COc1cccc(-c2cc(C(=O)NCc3c(C)cc(C)[nH]c3=O)c3c(c2)N(C(C)C)CCO3)c1OC`?
NPR1 antag: 1%; GPT2 inhibitor: 0%; 3T3 cytotox: inconclusive; HEK293 tox: 79µM*; Luciferase inh: inactive

Results for Cc1ccc(-c2cccc(CN3CCCC(N[S+](C)(=O)[O-])C3)c2)cc1Cl (stereo not given) ?
GPT2 inhibitor: 0%; 3T3 cytotox: 28µM*; HEK293 tox: 22µM*

How did COc1ccc(CC(=O)NC2CCN(c3nccc(Nc4ccc(OC)cc4)n3)CC2)cc1 do in these assays?
GPT2 inhibitor: inactive; 3T3 cytotox: 35µM*; HEK293 tox: 40µM*

How did COc1ccc(C(=O)C2CCN(CC(=O)N(Cc3nc4c(c(=O)[nH]3)COCC4)CC3CC3)CC2)cc1 do in these assays?
GPT2 inhibitor: inactive

Results for COc1ccc(C(=O)N[C@H]2CO[C@H]3[C@@H]2OC[C@@H]3n2nnnc2-c2cccc(OC)c2)cc1 ?
NPR1 antag: inconclusive; GPT2 inhibitor: inactive; 3T3 cytotox: -22%; HEK293 tox: -19%; Luciferase inh: inactive

Results for CCCCn1c(=O)c(C(=O)N2CCN(C(=O)c3ccccc3C)CC2)nc2cccnc21 ?
GPT2 inhibitor: 4%; 3T3 cytotox: -8%; HEK293 tox: -5%

How did CCC1Oc2ccc(NC(=O)c3ccc(F)cc3F)cc2CN(Cc2ccc(Cl)cc2)C1=O (stereo not given) do in these assays?
NPR1 antag: -2%; GPT2 inhibitor: -1%; 3T3 cytotox: inconclusive; HEK293 tox: inconclusive; Luciferase inh: inactive

How did CC(=O)Nc1ccc(C(=O)NC2CCN(c3cc(-c4ccc(Cl)cc4)[nH]n3)CC2)cc1 do in these assays?
NPR1 antag: -25%; GPT2 inhibitor: -4%; 3T3 cytotox: 22µM*; HEK293 tox: 32µM*; Luciferase inh: inactive

Results for Fc1ccccc1-c1noc(-c2nc(C3CC3)no2)n1 ?
NPR1 antag: inconclusive; GPT2 inhibitor: 3%; 3T3 cytotox: -21%; HEK293 tox: inconclusive; Luciferase inh: 4.5µM*

Results for COc1cccc(-c2nc3cc4c(cc3cc2CN2CCOCC2)OCO4)c1OC ?
NPR1 antag: 4%; GPT2 inhibitor: 0%; 3T3 cytotox: -12%; HEK293 tox: inconclusive; Luciferase inh: inactive

How did O=C1NC(=NC2CCCCC2)C2(CCCN(Cc3ccccc3)C2)N1c1cccnc1 (stereo not given) do in these assays?
GPT2 inhibitor: inactive; 3T3 cytotox: inconclusive; HEK293 tox: inconclusive

How did COc1ccccc1-c1ccc2ncc(Nc3ccc(CN4CCN(C)CC4)cc3)n2n1 do in these assays?
NPR1 antag: -12%[70.6 µM]; GPT2 inhibitor: inconclusive; 3T3 cytotox: 25µM*; HEK293 tox: 50µM*; Luciferase inh: inactive

How did Cn1c(C(=O)N2CCc3c(n(Cc4cccnc4)n(-c4ccccc4)c3=O)C2)cc2ccccc21 do in these assays?
NPR1 antag: 3%; GPT2 inhibitor: -19%; 3T3 cytotox: 28µM*; HEK293 tox: 1%; Luciferase inh: inactive

How did O=C(O)C1CCc2sc(C(=O)N3CCCCCC3)cc2C1 (stereo not given) do in these assays?
NPR1 antag: 5%; GPT2 inhibitor: 1%; 3T3 cytotox: inconclusive; HEK293 tox: 0%; Luciferase inh: 16µM*

Results for COc1cccc(NC(=O)Cn2c(N3CCc4ccccc4C3)nc(C)cc2=O)c1 ?
NPR1 antag: inconclusive; GPT2 inhibitor: inconclusive; 3T3 cytotox: 22µM*; HEK293 tox: 20µM*; Luciferase inh: inactive

How did FC(F)(F)Oc1ccc(-c2cnc([C@@H]3COCCN3C3CCOCC3)[nH]2)cc1 do in these assays?
NPR1 antag: -1%[70.6 µM]; GPT2 inhibitor: -4%[88.5 µM]; 3T3 cytotox: -13%[138 µM]; HEK293 tox: -18%[172 µM]; Luciferase inh: inactive

Results for CNC(=O)CCn1ncc2cc(OC3CCc4cccc(-c5ccc(F)cc5)c43)ccc21 (stereo not given) ?
NPR1 antag: -19%[70.6 µM]; GPT2 inhibitor: inconclusive; 3T3 cytotox: inconclusive; HEK293 tox: 63µM*; Luciferase inh: inactive

How did C=CCN1CCN(C(=O)CCC[C@@H]2[C@H]3CCCN4CCC[C@@H](CN2Cc2cccnc2)[C@@H]34)CC1 do in these assays?
NPR1 antag: 5%; GPT2 inhibitor: -20%; 3T3 cytotox: inactive; HEK293 tox: 14%; Luciferase inh: inactive

What do the screens show for `COC(=O)NC1CCN(Cc2cccc(-c3cccc(C)c3)c2)CC1`?
GPT2 inhibitor: inactive; 3T3 cytotox: inconclusive; HEK293 tox: inconclusive

How did COc1ccccc1C(=O)N1CC(CNc2cccnc2)C2(C1)CN(c1ccccc1)C2 (stereo not given) do in these assays?
NPR1 antag: -6%[70.6 µM]; GPT2 inhibitor: -9%[88.5 µM]; 3T3 cytotox: inconclusive; HEK293 tox: inconclusive; Luciferase inh: inactive

What do the screens show for `O=C(Cc1ccc(O)cc1)N1CC(CNc2ccccc2)C2(C1)CN(c1ccccc1)C2` (stereo not given)?
NPR1 antag: -26%[70.6 µM]; GPT2 inhibitor: -13%[88.5 µM]; 3T3 cytotox: 32µM*; HEK293 tox: 50µM*; Luciferase inh: inactive

What do the screens show for `CN1C[C@H](C(=O)Nc2ccccc2)C[C@H]1c1cccc(C(F)(F)F)c1`?
NPR1 antag: -15%[70.6 µM]; GPT2 inhibitor: -29%[88.5 µM]; 3T3 cytotox: 45µM*; HEK293 tox: 79µM*; Luciferase inh: inactive

How did CC1(CCCCN2CCOCC2)COc2ccc(C(=O)Nc3cccc(Cl)c3)cc2N1 (stereo not given) do in these assays?
NPR1 antag: -1%; GPT2 inhibitor: -11%; 3T3 cytotox: inconclusive; HEK293 tox: inconclusive; Luciferase inh: inconclusive

Results for Cc1ccc(NC(=O)NCCc2ncc(C)n2C2CCC2)cc1C ?
NPR1 antag: -16%; GPT2 inhibitor: inactive; 3T3 cytotox: -19%; HEK293 tox: 79µM*; Luciferase inh: inactive

How did COc1ccc(-n2c(=O)c(C(=O)NCc3ccc(F)cc3)nc3cccnc32)cc1 do in these assays?
GPT2 inhibitor: inactive; 3T3 cytotox: inconclusive; HEK293 tox: inconclusive

What do the screens show for `Cc1ccc(NC(=O)Cn2ccn3nc4c(c3c2=O)CCCCC4)cc1C`?
NPR1 antag: inconclusive; GPT2 inhibitor: inactive; 3T3 cytotox: -25%; HEK293 tox: 40µM*; Luciferase inh: inactive
